Among the data in PubChem BioAssay (NCI) are growth values, retold here.

Where “and” joins values, the source holds several entries; their conditions need not be identical. Identical values can stand only once. About 83,000 compounds went through this panel and 20% of them were active in at least one assay; those are over-represented in the sample as a whole.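 Single-dose data. Exposure time 48 hours. Values below 10 considered active.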 Calls of active or inactive are those of the source.

This assay concerns HL-60(TB) leukemia. Kind of assay: NCI-60 one-dose screen, 48 h (100 = growth as untreated, 0 = no growth, -100 = all killed). Conditions: 10 µM unless noted.
Turning to `COc1cc(OC)c2c(c1)c1nc3cc(C)c(C)cc3nc1n2CCN(C)C`, the growth is 103% (inactive).
Consider `COc1ccc(-c2csc(NC(=O)c3ccc(Cc4n[nH]c(=O)c5cccnc45)cc3)n2)cc1`, for which the growth is 104% (inactive).
To `COc1ccc(-c2nsc3c2NC(=O)CC3c2ccc3c(c2)OCCO3)cc1` (stereo not given) belongs 13% (inactive).
For the compound `C#Cc1cccc(NC(=O)c2ccc(NC(=O)CCl)cc2)c1`, the growth was 11.7% [8.25 µM] (inactive).
Take `O=[N+]([O-])c1ccc(N/N=C(/C(=N/Nc2ccc([N+](=O)[O-])cc2)c2ccccc2)c2ccccc2)cc1`: the growth was 117% (inactive).
To `O=CN1CCCCC1` belongs 97% (inactive).
To `COc1ccccc1CNC(=O)C1c2ccccc2C(=O)N(CC(C)C)C1c1cccs1` (stereo not given) belongs 67.9% (inactive); to `Oc1nc(NCCc2ccccc2)sc1/C=C1\C=Nc2ncccc21`, -6.57% (active) and 6.77% (active); to `NC1CCC(C(=O)O)CC1` (stereo not given), 113% (inactive) and 110% (inactive).
To `COc1ccc2c(c1)C(=O)c1c-2c(OCCN(C)C)nc2cc(OC)c(OC)cc12` belongs 89.9% (inactive); to `N#Cc1c(-c2ccc(Cl)cc2)nc(NN=Cc2cccc(O)c2)nc1N1CCOCC1`, 66.6% (inactive); to `CCn1ccnc1C(=O)/C=C/c1ccc(CC(=O)Nc2ccc(F)cc2)cc1`, 27.9% (inactive).
As to `O=C(/C=C/c1cccc(Cl)c1)c1ccccc1`, the growth was 95.3% (inactive) and 82.5% (inactive).
To `CC1=CC2(C)/C=C(C)/C=C\CC(O)/C=C3/C=CC(=C4C(=O)OC2(CC1C)C4=O)OC3` (stereo not given) belongs -54.9% (active); to `COc1cc(/C=C\c2cc(/C=C\c3ccc(O)c(OC)c3)n(C(=O)Nc3ccc(C(F)(F)F)cc3)n2)ccc1O`, 15.2% (inactive).
For `CCN(CC)CCNC(=O)c1ccc(NCN2C(=O)NC(c3ccccc3)(c3ccccc3)C2=O)cc1` the value was 107% (inactive) and 105% (inactive); for `CC(=O)/C(=C/c1ccc(-c2ccccc2)cc1)C(=O)c1ccccc1`, 56.3% (inactive).
In the case of `CNCc1cccc2c1OCCOCCOCCN(CCN1CCOCC1)S(=O)(=O)c1ccc(cc1)-c1cnc(N)c(n1)C(=O)N2`, the growth is -23.5% (active).
Take `COc1ccc(-c2nc(/C=N/Nc3cc(C)nc4ccc(Cl)cc34)c(C)o2)cc1`: the growth was -41% (active).
To `O=C(Nc1ccccc1)OCC(CN1CCCCC1)OC(=O)Nc1ccccc1` (stereo not given) belongs 69.3% (inactive) and 95% (inactive).
As for `O=C1CCCN1C(O)CCN(Cc1ccccc1)Cc1ccc(Cl)cc1` (stereo not given), the growth was 96.4% (inactive).
For `C=CCN(/C=C/CN(CC=C)CC=C)CC=C`, the growth was 102% (inactive).
As to `COc1cc(-c2csc(NC(=O)Nc3ccc(Cl)cc3Cl)n2)cc(OC)c1OC`, the growth is 17% (inactive).
Turning to `NC(CSSCC(N)C(=O)O)C(=O)O` (stereo not given), the growth is -12.8% (active).
To `COCCNC(=O)c1ccc(-c2nc3ccc4[nH]ncc4c3c3c2CCCC3)cc1` belongs 11.4% (inactive).
With `Cc1ccc(N)cc1S(=O)(=O)O`, the growth is 92.7% (inactive) and 111% (inactive).
To `C/C(Nc1ccc(Cl)c(Cl)c1)=C1\CCOC1=O` belongs 96.6% (inactive); to `O=C1/C(=C/c2ccccc2Br)COc2ccc(O)c(O)c21`, -9.04% (active).
To `NC(=O)c1ccccc1NC(=O)c1ccccc1Cl` belongs 64.4% (inactive); to `COc1ccc([N+](=O)[O-])cc1OC`, 85.5% (inactive) and 99.2% (inactive); to `CC(C)Oc1ccc2cc(-c3nn(CC4CCNCC4)c4ncnc(N)c34)ccc2c1`, 63.8% (inactive) and -56.6% (active).
Regarding `CC(O)c1nc2c(c(=O)n(C)c(=O)n2C)n1C` (stereo not given), the growth is 100% (inactive).
For `Nc1ccccc1Nc1ccccc1` the value was 23.5% (inactive) and 11.2% (inactive); for `CCCCNC(=O)Oc1ccc(/C(=C(/CC)Cc2ccccc2)c2ccc(OCCN3CCCCCC3)cc2)cc1`, -12.8% (active); for `COC(=O)c1cc(-c2ccc(C)cc2)n(C(=O)CSc2nc3sc(C(N)=O)c(C)c3c(=O)n2Cc2ccccc2)n1`, 106% (inactive).
To `Nc1c(Br)cc(Br)c2c1[nH]c(=O)c1ccccc12` belongs 89.8% (inactive).
To `COc1ccc(C(=O)n2nc(CC(=O)NCc3ccccc3)nc2N)cc1` belongs 91.9% (inactive).
Regarding `O=[N+]([O-])c1cc(S(=O)(=O)c2ccc(F)c([N+](=O)[O-])c2)ccc1F`, the growth is 59.9% (inactive).
For `COc1ccc(C(=O)COc2ccc(/C=C3\Oc4ccc5ccccc5c4C3=O)cc2)cc1` the value was 87.3% (inactive); for `Nc1ncnc2c1c(-c1cccc(Cl)c1)nn2CC(=O)N1CCOCC1`, 101% (inactive).
